# This is part of a sample that, as a whole, favours compounds with a hit. Of some 83,000 tested, about 20% had one in any assay.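 96-well plates, one dose, 48 hours. Percent growth reported; active if below 10.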 Unmarked numbers belong to inactive results. Activity calls are given as the source filed them.
# What was measured:
# Test in all cases: NCI-60 one-dose screen, 48 h (100 = growth as untreated, 0 = no growth, -100 = all killed)
# DU-145 prostate = settings: 10 µM
# K-562 leukemia = settings: 10 µM
# MALME-3M melanoma = settings: 10 µM
# MDA-MB-231 breast = settings: 10 µM
# RXF 393 renal = settings: 10 µM
# SF-268 CNS = settings: 10 µM
# SF-295 CNS = settings: 10 µM
# SF-539 CNS = settings: 10 µM
# UACC-257 melanoma = settings: 10 µM
# M14 melanoma = settings: 10 µM
# HCT-15 colon = settings: 10 µM
# HT29 colon = settings: 10 µM
# SNB-75 CNS = settings: 10 µM
# SNB-19 CNS = settings: 10 µM
# U251 CNS = settings: 10 µM
# PC-3 prostate = settings: 10 µM
# SK-MEL-5 melanoma = settings: 10 µM
# UACC-62 melanoma = settings: 10 µM unless noted
# LOX IMVI melanoma = settings: 10 µM
# SK-MEL-28 melanoma = settings: 10 µM
SMILES,growth (DU-145 prostate) [%],growth (K-562 leukemia) [%],growth (MALME-3M melanoma) [%],growth (MDA-MB-231 breast) [%],growth (RXF 393 renal) [%],growth (SF-268 CNS) [%],growth (SF-295 CNS) [%],growth (SF-539 CNS) [%],growth (UACC-257 melanoma),growth (M14 melanoma) [%],growth (HCT-15 colon) [%],growth (HT29 colon) [%],growth (SNB-75 CNS) [%],growth (SNB-19 CNS) [%],growth (U251 CNS) [%],growth (PC-3 prostate) [%],growth (SK-MEL-5 melanoma) [%],growth (UACC-62 melanoma) [%],growth (LOX IMVI melanoma) [%],growth (SK-MEL-28 melanoma) [%]
O=S(=O)(O)c1ccc(O)c2ccccc12,115,104,127,90.8,108,98.5,119,91.8,112%,79.4,113,110,88.1,97.8,107,92,114,101,92.7,109
NC(C(=O)O)C(O)c1ccco1 (stereo not drawn),115,105,98.6,117,105,116,108,110,102%,105,99.1,120,106,114,102,96,104,113,103,107
COC(=O)c1ccccc1Br,102,111,98.5,112,110,101,95.1,102,114%,88.9,99.6,110,80.5,96.4,106,80,107,94.4,98.4,159
COc1cc(C2NC(=O)C(C#N)=C(Nc3cccc(C)c3)S2)ccc1O (stereo not drawn),122,93.8,108,99.2,103,109,101,90.4,-2.62% (active),101,111,107,89.6,102,103,97.6,101,97.8,99.1,103
COC(=O)C(O)c1ccccc1 (stereo not drawn),114,101,134,91,111,102,139,98,116%,105,105,122,93,102,104,94.6,104,94.1,107,103
c1cc[n+](C2c3ccccc3C([n+]3ccccc3)c3ccccc32)cc1 (stereo not drawn),91.7,72.9,53.1,70.6,61.6,23,52,27.9,80.1%,96,103,73.4,17.9,26.7,21.5,58.4,27.6,67.3,76.1,61.6
O=C1c2ccccc2C(=O)c2c1ccc(C(=O)O)c2[N+](=O)[O-],107,77.3,98.1,79,128,111,105,96,105%,87.2,105,93.8,91.2,109,99.6,94.8,109,–,88.4,101
COC(=O)c1ccccc1N(C)C,108,81.4,101,112,118,107,98.7,115,103%,102,103,94.8,93.3,98.8,112,100,101,105,–,103
O=C(O)/C=C/c1ccc2c(c1)CCC2,118,86.9,121,118,106,116,98.9,106,97.8%,106,99.5,104,100,105,99.3,103,105,103,102,104
